LmPK inhibitor: blocks Leishmania mexicana pyruvate kinase activity | purified LmPK, Kinase-Glo ATP luminescence, 1 h | Potency, µM (highest dose often 57.5 µM), without a hit: top-dose activity change, negative = inhibition, most hits filed as inhibitors | 290,000 tested, 0.37% active | AID 1721; note: potency is the fitted concentration of half-maximal effect; % is set by controls: 0 for no effect and ±100 for the full control effect
Target sequence (Q27686 whole entry, looked up): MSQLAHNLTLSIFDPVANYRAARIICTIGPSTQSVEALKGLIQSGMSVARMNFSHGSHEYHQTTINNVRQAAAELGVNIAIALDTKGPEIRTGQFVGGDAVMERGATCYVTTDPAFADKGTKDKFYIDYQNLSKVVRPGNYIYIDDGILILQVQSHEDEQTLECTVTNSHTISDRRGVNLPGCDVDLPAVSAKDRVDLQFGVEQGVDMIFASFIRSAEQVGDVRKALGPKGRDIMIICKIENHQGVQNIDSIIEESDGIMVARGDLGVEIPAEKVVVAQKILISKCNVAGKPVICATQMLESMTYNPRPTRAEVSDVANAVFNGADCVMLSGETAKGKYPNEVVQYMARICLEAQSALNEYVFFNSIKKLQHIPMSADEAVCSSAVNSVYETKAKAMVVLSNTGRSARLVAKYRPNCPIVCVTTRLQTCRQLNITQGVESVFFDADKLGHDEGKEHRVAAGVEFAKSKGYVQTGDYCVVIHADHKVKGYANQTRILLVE
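qHTS format; LmPK 0.1 nM; substrates PEP 0.5 mM and ADP 0.1 mM. One-hour room-temperature incubation, then coupled luciferase luminescence; 0.5 nM enzyme wells mark activation.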
Shiga inhibitor: inhibitors of Shiga toxin in Vero cells; inhibition, % at 38.7 µM; 290,000 tested, 9.2% active; Vero cells, Shiga toxin protein synthesis inhibition reporter; in the data active = inhibition mostly above about 28%, no sharp cut-off; inactive = mostly below about 43%; note: 0% is about no effect
Cycloheximide cs: counter-screen hit for Shiga toxin inhibitors, cycloheximide. 300,000 tested, 12% active. cell reporter, cycloheximide protein synthesis inhibition counterscreen. max response, %. AID 2314; in the data active = max response mostly above about 13%, no sharp cut-off; inactive = mostly below about 14%; note: read at 38.3 µM for the half of the compounds with a filed dose; 0% is about no effect
TbPYK inhibitor: blocks Trypanosoma brucei pyruvate kinase. Q57TT1. TbPYK enzyme, Kinase-Glo Plus ATP luminescence, 45 min. Potency, µM (doses to about 76.8 µM), for the others: top-dose activity, negative = inhibition, most hits filed as inhibitors. 410,000 tested, 0.12% active. AID 624173; note: potency is the fitted concentration of half-maximal effect; % is set by controls: 0 for no effect and ±100 for the full control effect; nearly all actives have a fitted effect of over 50% in size
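Screened from lowest to highest concentration, compounds were pinned into TbPYK/substrate mixtures, and ADP (130 uM final) was added. Plates sat at room temperature for 45 min prior to Kinase-Glo Plus detection by luminescence.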
SARS PLP yeast: inhibitors of SARS-CoV papain-like protease in yeast | S. cerevisiae expressing SARS-CoV PLpro, growth rescue | Potency, µM (highest dose often 32.9 µM), inactives show at the highest dose activity, positive = growth rescue, most hits filed as activators | 330,000 tested, 0.19% active; calls by dose curve; note: potency is the fitted concentration of half-maximal effect; 0% is about no effect; nearly all actives have a fitted effect of over 55% in size
NS1 function inh: blocks influenza NS1 protein function. Potency, µM (highest dose often 46.1 µM), without a hit: top-dose activity, positive = more growth. 270,000 tested, 0.4% active; calls by dose curve; note: potency is the fitted concentration of half-maximal effect; actives are rising curves; nearly all actives have a fitted effect of over 50% in size
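Recovery from NS1-induced slow growth read by OD600 in budding yeast switched to galactose assay medium (pH 6.0, -URA) at 1:100 dilution. Compound 23 nl per well; the matching strain lacking NS1 serves as control.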
* marks the source's active call; other numbers are inactive results; ? = inconclusive; / = not tested or not shown; [ ] = remark or other dose. This is one part of a sample in which hits are shown more often than they occur. Unless noted, calls come from the whole dose curve; as a rule, active = well fitted curve in the direction sought with a large enough effect; inconclusive = small, poorly fitted or top-dose-only effect, or another doubt; inactive = no such curve, though single readings can be large; an effect the other way counts as inactive or inconclusive.

SMILES | LmPK inhibitor | Shiga inhibitor | Cycloheximide cs | TbPYK inhibitor | SARS PLP yeast | NS1 function inh
CCc1ccc(CN(Cc2ccco2)c2cnc(S(C)(=O)=O)nc2C(=O)Nc2ccc(C)c(Cl)c2)cc1 | / | / | / | 2.5% | / | /
O=C(O)/C(=C\c1ccc(-c2ccccc2[N+](=O)[O-])o1)c1ccccc1 | -15.6% | 27.6* | 11.1 | 1.1% | 0.0% | -14.3%
CCN(Cc1ccncc1)C(=O)c1cc(COc2c(C)cccc2C)on1 | -5.8% | 41.4* | 10.6* | 0.9% | -12.4% | -38.6%
Cn1c(SCC(N)=O)nc2c([nH]c3ccccc32)c1=O | / | / | / | -5.9% | / | /
CSc1ccc(CNc2ccccc2)cc1 | -0.1% | 61.3* | 29.2* | / | 0.7% | -5.8%
N#Cc1nc(-c2cccc3ccccc23)oc1NCCN1CCOCC1 | 2.2% | 32.9 | 15.3* | -0.6% | 10.7% | -50.1%
CC(C)CN1CCNC(=O)C1CC(=O)NCCc1cnn(-c2ccccc2)c1 (configuration not stated) | 5.0% | -1.7 | -3.4 | -1.8% | -0.2% | 6.2%
C=CCNC(=S)Nc1ccc2nc(C)c(C)nc2c1 | -2.9% | 61.4 | 27.2* | -20.5% | 5.3% | 2.8%
CC(Nc1ccc2c(c1)OCCO2)C(=O)N1CCc2ccccc21 (configuration not stated) | -4.2% | 84.3* | 21.2* | -23.8% | 1.8% | -3.5%
COc1ccc(CCNC(=O)CCc2c(C)nc3cc(-c4ccc(Cl)cc4)nn3c2C)c(OC)c1 | / | / | / | 1.7% | / | /
COc1c(-c2ccc(O)cc2)oc2cc(O)cc(O)c2c1=O | 1.9% | 10.8 | 6.7 | 0.0% | 0.3% | 10.6%
Cc1ccc(S(=O)(=O)N2CCOCC2)cc1NCC(=O)Nc1ccc(OC(F)(F)F)cc1 | / | / | / | -5.6% | 0.2% | /
O=S1(=O)C[C@H](N2CCC[C@@H]2CO)[C@@H](COCc2ccccc2)N1 | / | / | / | -2.1% | / | /
C/C(CC(=O)Nc1ccc(N(C)C)cc1)=N\NC(=O)c1ccccc1O | 6.1% | / | 16.3* | -2.1% | -5.0% | -18.6%
COc1ccc(-n2cnnc2SCC(=O)NC2CCCCC2)cc1 | / | / | / | 2.9% | -1.9% | /
CC(=O)c1cccc(NC(=O)c2cc(-c3cccs3)on2)c1 | 7.7% | 32.1 | 14.3* | 2.1% | 0.1% | -4.0%
O=Cc1cccc(OCc2cccc3ccccc23)c1 | -5.8% | 63.2* | 34.2* | -3.7% | -0.7% | -4.5%
Cc1cc(C)n(-c2cc(C(C)(C)C)nc3c(-c4ccc(Cl)cc4)cnn23)n1 | 1.8% | 64.1* | 29.1* | -1.7% | -29.5% | -52.5%
Cc1ccccc1OCC(=O)N/N=C/c1ccccn1 | 3.0% | 35.1* | 11.4 | 2.2% | -1.0% | /
C=CCn1nnc2sc3c(c2c1=O)CCC(C)C3 (configuration not stated) | 4.3% | 48.8* | 29.0* | -5.2% | 4.4% | -85.2%
CCC1(OC(=O)CN(C)C)C(=O)OCc2c1cc1n(c2=O)Cc2cc3c(N)cccc3nc2-1 (configuration not stated) | / | / | / | -16.0% | / | /
O=C(COC(=O)c1cccs1)c1ccc2ccccc2c1 | -3.3% | 97.7* | 56.2* | 2.6% | 3.4% | 5.3%
O=C(Nc1ccc2c(c1)CCC2)c1ccc(F)cc1 | -21.0% | 0.0 | 30.2* | -3.2% | -9.1% | -6.6%
NC(=O)COc1ccc(NC(=O)CC23CC4CC(CC(C4)C2)C3)cc1 | -2.1% | / | -3.4 | 3.6% | 4.0% | 9.6%
O=C(Nc1ccc(F)cc1)C1CCN(C(=O)c2ccc(F)cc2)CC1 | / | / | / | 0.1% | -8.3% | /
SMILES | LmPK inhibitor | Shiga inhibitor | Cycloheximide cs | TbPYK inhibitor | SARS PLP yeast | NS1 function inh
COc1ccccc1OCC(=O)N/N=C/c1cccc2cccnc12 | -1.4% | -9.2 | -3.6 | -6.0% | -7.8% | -34.2%
O=C(OCn1ncc(Br)c(Br)c1=O)c1ccc(F)cc1 | 1.1% | 13.4 | 23.9* | -0.7% | -46.3% | -33.8%
O=C(/C=C/c1ccc2c(c1)OCO2)NC1CCCC1 | 0.6% | / | 27.0* | 0.0% | -3.1% | -44.1%
O=C(N/N=C/c1ccc(OC(=O)c2cccs2)cc1)c1ccccn1 | -5.7% | 53.1* | 44.9* | -16.1% | -4.5% | -4.6%
N/C(=N\OC(=O)CCCN1C(=O)c2ccccc2C1=O)c1ccc(Br)cc1 | / | / | / | -10.9% | / | /
CCc1nc2ccc(C(=O)Nc3ccc(OC)c(OC)c3)cn2c1N(C)C(=O)Cc1ccccc1 | / | / | / | 8.9% | / | /
O=C(CSc1nc2ccccc2s1)NC(=O)NCc1ccco1 | 0.6% | 34.8 | 19.1 | -0.3% | 13.4% | ?
Cc1c(C(=O)NCc2ccccn2)oc2ccc(Br)cc12 | / | / | / | -11.4% | 6.1% | /
COc1ccc(C)cc1S(=O)(=O)N(CC(=O)Nc1ccc2c(c1)OCCO2)Cc1ccccc1 | -9.8% | 14.6 | 9.8* | -1.9% | 0.7% | -54.5%
CCS(=O)(=O)N1N=C(c2cccc(NS(C)(=O)=O)c2)CC1c1ccccc1 (configuration not stated) | -0.9%[11.5 µM] | 11.3 | 3.5 | -6.3% | 0.2% | /
CC1(C(=O)OCC(=O)Nc2ccc3ccccc3c2)CC1(Cl)Cl (configuration not stated) | 2.4% | 64.1* | 36.8* | 3.4% | -14.6% | -3.1%
O=C(CSc1ccccc1)N1CCN(C(=O)c2ccco2)CC1 | -1.7% | -3.9 | 7.8 | 7.5% | 0.3% | 0.3%
Cc1cc(OCC(=O)Nc2ccccn2)c2c(C)cc(=O)oc2c1 | -0.5% | 15.9 | 20.9 | -2.6% | -5.9% | 12.0%
CC1(C(=O)NS(=O)(=O)c2ccc3c(c2)CCO3)CCN1C(=O)COc1ccc(Cl)cc1 (configuration not stated) | / | / | / | 0.3% | / | /
O=C(Nc1cccc(NC(=O)c2ccccc2F)c1)c1ccccc1 | 2.7% | 17.0 | 8.9 | -1.7% | 1.0% | -1.9%
COc1cc(F)c(S(=O)(=O)N2CCN(S(=O)(=O)c3ccc4c(c3)OCCO4)CC2)c(F)c1 | / | -5.2 | -6.7 | / | / | /
Nc1ccc(-c2nnn(Cc3ccccc3F)n2)cc1 | 0.6% | 55.0* | 32.2* | -0.6% | -1.8% | -11.6%
COc1ccc(C2=NN(CCC(=O)NCCc3ccccc3)C(=O)CC2)cc1 | / | / | / | 1.3% | / | /
Cc1cn(-c2cc(NC(=O)c3ccc(C)c(Nc4nccc(-c5cccnc5)n4)c3)cc(C(F)(F)F)c2)cn1 | / | / | / | -1.5% | / | /
CCCNc1oc(-c2cccc3ccccc23)nc1C#N | 0.6% | 69.4* | 21.6* | -18.6% | -1.4% | 3.6%
CC1=NN(c2ccccc2)C(=O)C1/C=C1\NC(=S)NC1=O (configuration not stated) | -7.2% | 20.4 | -3.2 | -1.7% | -0.4% | /
COc1cccc(OC)c1C(=O)Nc1nnc(C)s1 | / | / | / | 2.4% | / | /
O=C(Nc1cccc(O)c1)c1cc(-c2cccs2)on1 | -16.7% | 77.4* | 30.5* | -0.3% | -32.2% | -39.8%

High-throughput results from PubChem BioAssay.
